Source: PubChem (National Center for Advancing Translational Sciences (NCATS))
Hits are enriched below; roughly 2.3% of the tested compounds scored in any of these assays.
WRN helicase inh: inhibitors of human WRN helicase; Potency, µM (highest dose often 114 µM), for the others: at the top dose activity change, negative = inhibition, usual class: inhibitors; WRN helicase unwinding, fluorescent forked duplex, kinetic; AID 651768; 360,000 tested, 0.46% active; also: potency is read from the fitted curve at half-maximal effect; % is scaled to controls: 0 for no effect and ±100 for the full control effect; nearly all actives have a fitted effect of over 55% in size
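Kinetic red-fluorescence monitoring (525/598 nm) tracks WRN helicase activity after 100 nM fluorophore-quencher forked duplex and 2 mM ATP are added to 20 nM enzyme pretreated 15 min at room temperature with compound.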
Pol beta inh-1: inhibitors of human DNA polymerase beta; P06746; Pol beta primer extension/strand displacement, fluorescence kinetic; Potency, µM (titrated, usually from 114 µM), inactives show top-dose activity change, negative = inhibition, actives largely listed as inhibitors; 340,000 tested, 1.3% active; also: potency is read from the fitted curve at half-maximal effect; % is scaled to controls: 0 for no effect and ±100 for the full control effect
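Homogeneous kinetic assay of primer extension and strand displacement by 10 nM Pol beta, preincubated 15 min at room temperature with compound before 50 nM substrate (final) was added. Read at 0 and 10 min; four-parameter Hill fit.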
Pol kappa inh-1: inhibitors of human DNA polymerase kappa; Q9UBT6; purified Pol kappa, fluorescent DNA synthesis assay, 10 min; Potency, µM (highest dose often 107 µM), inactives show at the highest dose activity, negative = inhibition, actives largely listed as inhibitors; 400,000 tested, 0.53% active; also: potency is read from the fitted curve at half-maximal effect; % is scaled to controls: 0 for no effect and ±100 for the full control effect
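Pol kappa 10 nM + cpd, 15 min RT; start w/ substrate 50 nM final; fluorescence kinetic read, 0 and 10 min. Neg ctrl: buffer, no enzyme.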
Pol eta inh-1: DNA polymerase eta (human) inhibition; Q9Y253; recombinant Pol eta, fluorescent DNA replication assay; Potency, µM (doses to about 114 µM), for the others: top-dose activity change, negative = inhibition, actives largely listed as inhibitors; 390,000 tested, 1.2% active; AID 588591; also: potency is read from the fitted curve at half-maximal effect; % is scaled to controls: 0 for no effect and ±100 for the full control effect
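Pol eta at 10 nM preincubated with compounds 15 min at room temperature; reaction started with fluorescent substrate (50 nM final) and read kinetically at 0 and 10 min.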
POLI inh: DNA polymerase iota (human) inhibition | Q9UNA4 | Pol iota fluorescent replication assay, 10 min | Potency, µM (highest dose often 115 µM), without a hit: top-dose activity, negative = inhibition, most hits filed as inhibitors | 390,000 tested, 1% active | AID 588590; also: potency is read from the fitted curve at half-maximal effect
Target sequence (Q9UNA4 whole entry, looked up): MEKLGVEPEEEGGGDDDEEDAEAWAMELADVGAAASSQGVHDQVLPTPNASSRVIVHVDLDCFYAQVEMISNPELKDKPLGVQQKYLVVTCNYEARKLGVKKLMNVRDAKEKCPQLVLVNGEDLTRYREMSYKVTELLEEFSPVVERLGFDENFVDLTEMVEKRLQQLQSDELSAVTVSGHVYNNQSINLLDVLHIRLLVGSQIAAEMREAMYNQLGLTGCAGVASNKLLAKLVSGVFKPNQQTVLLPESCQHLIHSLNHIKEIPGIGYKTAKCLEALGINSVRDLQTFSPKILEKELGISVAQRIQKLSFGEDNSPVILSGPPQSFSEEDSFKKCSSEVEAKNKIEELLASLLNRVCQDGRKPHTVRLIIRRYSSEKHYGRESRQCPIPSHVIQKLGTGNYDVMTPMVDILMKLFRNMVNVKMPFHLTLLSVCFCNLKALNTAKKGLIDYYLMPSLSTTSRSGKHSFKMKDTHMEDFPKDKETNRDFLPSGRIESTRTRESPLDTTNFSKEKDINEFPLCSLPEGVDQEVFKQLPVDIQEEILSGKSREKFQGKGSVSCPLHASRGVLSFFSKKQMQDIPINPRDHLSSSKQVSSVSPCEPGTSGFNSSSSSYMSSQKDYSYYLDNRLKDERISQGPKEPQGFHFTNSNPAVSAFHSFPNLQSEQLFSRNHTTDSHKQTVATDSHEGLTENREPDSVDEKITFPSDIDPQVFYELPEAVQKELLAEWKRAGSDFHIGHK
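Pol iota at 10 nM preincubated 15 min with compounds at room temperature; reaction started with fluorescent substrate, 50 nM final. Fluorescence read kinetically at 0 and 10 min; buffer-only wells as negative control.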
Pol beta inh-2: Validate hits inhibiting human DNA polymerase beta; Potency, µM, actives largely listed as inhibitors; shares compounds with Pol beta inh-1; 250 tested, 87% active; Pol beta primer extension/strand displacement, fluorescence kinetic; AID 540280; calls by dose curve; also: potency is read from the fitted curve at half-maximal effect
Klenow inh: inhibits Klenow fragment polymerase in counter-screen; shares compounds with Pol beta inh-1; Klenow exo- polymerase counter-screen, fluorescent DNA substrate; activity change, negative = inhibition, % at 57.1 µM; 250 tested, under 10 active; AID 540300
HIV RT counter: HIV-1 RT inhibition, pol beta selectivity check; shares compounds with Pol beta inh-1; HIV-1 RT polymerase activity, counter-screen; activity % (negative = inhibition, positive = activation), % at 57.1 µM; 250 tested, under 10 active
POLB valid: DNA polymerase beta inhibition, radiolabeled validation. shares compounds with Pol beta inh-1. AID 540325. 110 tested, 91% active. radiolabeled primer extension gel assay, phosphorimager. inhibition, % at 10 µM;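 active = inhibition at 10 µM of 30% or more; inconclusive = no clear call, values can overlap the other calls; inactive = inhibition at 10 µM under 30%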
TbPGK inh: validation of Trypanosoma brucei phosphoglycerate kinase inhibitors. shares compounds with Pol kappa inh-1. TbPGK coupled GAPDH assay, Kinase-Glo luminescence. Potency, µM (titrated, usually from 57.5 µM), inactives show at the highest dose activity change, negative = inhibition, usual class: inhibitors. 500 tested, 79% active; also: potency is read from the fitted curve at half-maximal effect; % is scaled to controls: 0 for no effect and ±100 for the full control effect; nearly all actives have a fitted effect of over 65% in size
POLI cherry-pick: Inhibitors of human DNA polymerase iota, confirmation; shares compounds with Pol kappa inh-1; Pol iota primer extension, TAMRA/BHQ fluorescence; Potency, µM, actives largely listed as inhibitors; 1,500 tested, 77% active; AID 720496; also: potency is read from the fitted curve at half-maximal effect
GALK inh confirm: confirmation of human galactokinase (GALK) inhibitors | shares compounds with Pol eta inh-1 | purified GALK, Kinase-Glo ATP depletion luminescence | Potency, µM (titrated, usually from 115 µM), for the others: top-dose activity, negative = inhibition, usual class: inhibitors | 150 tested, 70% active
Redox cycling: generates H2O2 by redox cycling, flagging GALK artifacts. shares compounds with Pol eta inh-1. Phenol red-HRP H2O2 redox cycling, absorbance 600 nm. Potency, µM (doses to about 115 µM), inactives show top-dose activity change, negative = H2O2 signal, actives largely listed as inhibitors. 150 tested, 40% active
HEK293 tox: HEK-293 cytotoxicity, GALK inhibitor secondary; shares compounds with Pol eta inh-1; HEK-293 viability, ATP luminescence (CellTiter-Glo), 24/48 h; Potency, µM (highest dose often 46.1 µM), for inactives: top-dose activity change, negative = cytotoxicity, hits mostly inhibitors; 170 tested, 10% active; AID 2547; also: potency is read from the fitted curve at half-maximal effect; % is scaled to controls: 0 for no effect and ±100 for the full control effect
Pol kappa inh-2: confirmation of human DNA polymerase kappa inhibitors; shares compounds with Pol eta inh-1; purified Pol-kappa, fluorescent strand-displacement substrate; Potency, µM, hits mostly inhibitors; 920 tested, 76% active; AID 720501; also: potency is read from the fitted curve at half-maximal effect
Pol eta inh-2: confirmation of human DNA polymerase eta inhibitors; shares compounds with Pol eta inh-1; Pol eta primer extension, TAMRA/BHQ fluorescence, 10 min; Potency, µM, most hits filed as inhibitors; 2,600 tested, 64% active; also: potency is read from the fitted curve at half-maximal effect
Active calls of the source: *; ? = inconclusive; nt = not tested or not shown; [ ] = another dose, or the depositor's remark. Unless noted, calls follow the shape of the dose curve; as a rule, active = well fitted curve in the direction sought with a large enough effect; inconclusive = small, poorly fitted or top-dose-only effect, or another doubt; inactive = no such curve, though single readings can be large; an effect the other way counts as inactive or inconclusive.

SMILES	WRN helicase inh	Pol beta inh-1	Pol kappa inh-1	Pol eta inh-1	POLI inh	Pol beta inh-2	Klenow inh	HIV RT counter	POLI cherry-pick	Pol eta inh-2	others
CCn1c(C)nc2cc(C(=O)N/N=C(\C)c3ccc(N4CCOCC4)cc3)ccc21	-5%	-10%	-17%	-14%	-13%	nt	nt	nt	nt	nt
O=C(COC(=O)c1ccc(S(=O)(=O)NCc2ccco2)cc1)Nc1ccc(Cl)cn1	-27%[57.1 µM]	16µM*	79µM*	20µM*	22µM*	22*	-16	4	nt	76*	POLB valid=100*
C=C1C=CS(=O)(=O)N(C(CC(C)C)C(=O)OC)C1 (centres undefined)	nt	nt	-4%	nt	-16%	nt	nt	nt	nt	nt
O=C(CCCn1c(SCC(=O)c2ccc(O)c(O)c2)nc2ccccc2c1=O)NCC1CCCO1 (centres undefined)	22µM*	7.9µM*	20µM*	20µM*	14µM*	10*	-25	-12	nt	60*
COCCn1c(C)cc(C(=O)COC(=O)c2cc3c(s2)CCC3)c1C	?	10µM*	40µM*	8.9µM*	?	32*	-23	26	38*	67*	POLB valid=84*
Cc1ccc2c(CN3CCN(C(=O)c4ccc(Br)cc4)CC3)cc(=O)oc2c1	nt	?	-18%	7%	-16%	nt	nt	nt	nt	nt
COc1ccc(NC(=O)c2cc(-c3ccco3)nc3ccccc23)cc1S(=O)(=O)N1CCOCC1	?	2µM*	40µM*	16µM*	?	10*	-10	-9	15*	17*
CN(CCC#N)C(=O)COC(=O)c1c2c(nc3ccccc13)/C(=C/c1ccco1)CC2	?	8.9µM*	20µM*	6.3µM*	3.2µM*	22*	-27	6	30*	54*
Clc1ccc(/C=C/c2ccnc3ccccc23)c(Cl)c1	nt	nt	5%	nt	38%	nt	nt	nt	nt	nt
CC(=O)Nc1ccc(C(=O)Nc2cccc(-c3cnc4ccccc4n3)c2)cc1	-20%[11.6 µM]	4.5µM*	-12%	?	1%	14*	-31	-10	30*	?	Pol kappa inh-2=47*
CCCc1cc(=O)oc2c3c(ccc12)OCN(Cc1ccc(OC)cc1)C3	nt	-9%	-8%[60.1 µM]	-9%	7%	nt	nt	nt	nt	nt
O=C1/C(=C\c2ccc(O)c(O)c2)C(c2ccccc2)=NN1c1ccccc1	?	8.9µM*	71µM*	8.9µM*	22µM*	7.1*	-12	-18	nt	43*	GALK inh confirm=?;Redox cycling=?;HEK293 tox=-12%;Pol kappa inh-2=19*
COc1ccc(OC)c(CNC(=O)c2ccccc2NC(=O)c2nsc3ccccc23)c1	nt	32%	-11%[60.1 µM]	10%	-19%	nt	nt	nt	nt	nt
O=C1C[C@H]2C=CCc3cccc(c32)CN1Cc1cccc(F)c1	nt	nt	0%	nt	29%	nt	nt	nt	nt	nt
O=C(CCCN1C(=O)/C(=C\c2cccs2)SC1=S)NNC(=O)c1cccnc1	3%	?	-5%	-14%	?	nt	nt	nt	nt	nt
COc1ccccc1/C=c1\sc2nc(-c3ccco3)nn2c1=O	40µM*	10µM*	32µM*	8.9µM*	18µM*	28*	-32	4	42*	19*	POLB valid=95*
C#CCOc1ccc(C(=O)N(C)c2ccccc2I)cc1	nt	nt	20%	nt	2%	nt	nt	nt	nt	nt
C=C1C=C(C(F)F)n2ncc(C(=O)N3CCN(c4ccccc4)CC3)c2N1	nt	nt	4%	nt	9%	nt	nt	nt	nt	nt
O=C(O)CCC(=O)Nc1sc2c(c1C(=O)Nc1cccc3ccccc13)CCCCC2	-17%	-7%	-1%	-4%	?	nt	nt	nt	nt	nt
Cc1oc(-c2ccc(F)cc2)cc1-c1nn2c(-c3ccoc3C)nnc2s1	?	3.5µM*	28µM*	7.9µM*	7.9µM*	?	-6	3	?	76*
COc1cc(OC)c2c(c1O)OC(c1ccccc1)CC2=O (centres undefined)	?	1.4µM*	25µM*	13µM*	13µM*	2.5*	-17	40	?	67*
Cc1ccc(SCC(=O)c2ccc(CC(=O)O)s2)cc1	?	11µM*	?	50µM*	?	32*	-6	-15	nt	76*
O=C(NCc1ccco1)c1c2c(nc3ccccc13)CCC2	45µM*	11µM*	32µM*	3.2µM*	8.9µM*	25*	-6	10	?	85*	POLB valid=99*
CCCCNC(=O)c1nn(-c2ccc(C)cc2)c(=O)c2c1c1ccccc1n2C	nt	21%	-1%	nt	-2%	nt	nt	nt	nt	nt
